Measured values published in PubChem BioAssay.
Activity calls are given as the source filed them.

Key:
[1] = binders of probe aFSTL3 on microarray, primary screen, stem cell growth factor project, biochemical, small-molecule microarray, fluorescence 635/667 (AID 1064); conditions: higher = more signal;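 also: measures binding of the biotinylated anti-FSTL3 antibody to printed compounds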
[2] = binders from COS7 lysate, DM2A8 probe, primary screen, torsin A project, cell lysate, small-molecule microarray, fluorescence 635/667 (AID 1065); conditions: higher = more signal, COS7 lysate expressing mutant human TOR1A
[3] = binders of probe aFGF2 on microarray, primary screen, stem cell growth factor project, biochemical, small-molecule microarray, fluorescence 635/667 (AID 1067); conditions: higher = more signal;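 also: measures binding of biotinylated aFGF2 protein to printed compounds on slides; z-score merges feature fluorescence and signal-to-noise across triplicate slides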
[4] = binders of probe aFGF10 on microarray, primary screen, stem cell growth factor project, biochemical, small-molecule microarray, fluorescence 635/667 (AID 1071); conditions: higher = more signal;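 also: score merges 667 nm spot intensity and signal to noise from triplicate slides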
[5] = biological target: Neurogenic locus notch homolog protein 2 (Homo sapiens) (UniProt Q04721); assay: Notch2 binders on small-molecule microarrays, primary screen, biochemical, small-molecule microarray, 635 nm fluorescence, stem cell growth factors (AID 1073); conditions: Notch2 binding, higher = more signal
Neurogenic locus notch homolog protein 2 (Homo sapiens), sequence (Q04721 whole entry, looked up, canonical isoform): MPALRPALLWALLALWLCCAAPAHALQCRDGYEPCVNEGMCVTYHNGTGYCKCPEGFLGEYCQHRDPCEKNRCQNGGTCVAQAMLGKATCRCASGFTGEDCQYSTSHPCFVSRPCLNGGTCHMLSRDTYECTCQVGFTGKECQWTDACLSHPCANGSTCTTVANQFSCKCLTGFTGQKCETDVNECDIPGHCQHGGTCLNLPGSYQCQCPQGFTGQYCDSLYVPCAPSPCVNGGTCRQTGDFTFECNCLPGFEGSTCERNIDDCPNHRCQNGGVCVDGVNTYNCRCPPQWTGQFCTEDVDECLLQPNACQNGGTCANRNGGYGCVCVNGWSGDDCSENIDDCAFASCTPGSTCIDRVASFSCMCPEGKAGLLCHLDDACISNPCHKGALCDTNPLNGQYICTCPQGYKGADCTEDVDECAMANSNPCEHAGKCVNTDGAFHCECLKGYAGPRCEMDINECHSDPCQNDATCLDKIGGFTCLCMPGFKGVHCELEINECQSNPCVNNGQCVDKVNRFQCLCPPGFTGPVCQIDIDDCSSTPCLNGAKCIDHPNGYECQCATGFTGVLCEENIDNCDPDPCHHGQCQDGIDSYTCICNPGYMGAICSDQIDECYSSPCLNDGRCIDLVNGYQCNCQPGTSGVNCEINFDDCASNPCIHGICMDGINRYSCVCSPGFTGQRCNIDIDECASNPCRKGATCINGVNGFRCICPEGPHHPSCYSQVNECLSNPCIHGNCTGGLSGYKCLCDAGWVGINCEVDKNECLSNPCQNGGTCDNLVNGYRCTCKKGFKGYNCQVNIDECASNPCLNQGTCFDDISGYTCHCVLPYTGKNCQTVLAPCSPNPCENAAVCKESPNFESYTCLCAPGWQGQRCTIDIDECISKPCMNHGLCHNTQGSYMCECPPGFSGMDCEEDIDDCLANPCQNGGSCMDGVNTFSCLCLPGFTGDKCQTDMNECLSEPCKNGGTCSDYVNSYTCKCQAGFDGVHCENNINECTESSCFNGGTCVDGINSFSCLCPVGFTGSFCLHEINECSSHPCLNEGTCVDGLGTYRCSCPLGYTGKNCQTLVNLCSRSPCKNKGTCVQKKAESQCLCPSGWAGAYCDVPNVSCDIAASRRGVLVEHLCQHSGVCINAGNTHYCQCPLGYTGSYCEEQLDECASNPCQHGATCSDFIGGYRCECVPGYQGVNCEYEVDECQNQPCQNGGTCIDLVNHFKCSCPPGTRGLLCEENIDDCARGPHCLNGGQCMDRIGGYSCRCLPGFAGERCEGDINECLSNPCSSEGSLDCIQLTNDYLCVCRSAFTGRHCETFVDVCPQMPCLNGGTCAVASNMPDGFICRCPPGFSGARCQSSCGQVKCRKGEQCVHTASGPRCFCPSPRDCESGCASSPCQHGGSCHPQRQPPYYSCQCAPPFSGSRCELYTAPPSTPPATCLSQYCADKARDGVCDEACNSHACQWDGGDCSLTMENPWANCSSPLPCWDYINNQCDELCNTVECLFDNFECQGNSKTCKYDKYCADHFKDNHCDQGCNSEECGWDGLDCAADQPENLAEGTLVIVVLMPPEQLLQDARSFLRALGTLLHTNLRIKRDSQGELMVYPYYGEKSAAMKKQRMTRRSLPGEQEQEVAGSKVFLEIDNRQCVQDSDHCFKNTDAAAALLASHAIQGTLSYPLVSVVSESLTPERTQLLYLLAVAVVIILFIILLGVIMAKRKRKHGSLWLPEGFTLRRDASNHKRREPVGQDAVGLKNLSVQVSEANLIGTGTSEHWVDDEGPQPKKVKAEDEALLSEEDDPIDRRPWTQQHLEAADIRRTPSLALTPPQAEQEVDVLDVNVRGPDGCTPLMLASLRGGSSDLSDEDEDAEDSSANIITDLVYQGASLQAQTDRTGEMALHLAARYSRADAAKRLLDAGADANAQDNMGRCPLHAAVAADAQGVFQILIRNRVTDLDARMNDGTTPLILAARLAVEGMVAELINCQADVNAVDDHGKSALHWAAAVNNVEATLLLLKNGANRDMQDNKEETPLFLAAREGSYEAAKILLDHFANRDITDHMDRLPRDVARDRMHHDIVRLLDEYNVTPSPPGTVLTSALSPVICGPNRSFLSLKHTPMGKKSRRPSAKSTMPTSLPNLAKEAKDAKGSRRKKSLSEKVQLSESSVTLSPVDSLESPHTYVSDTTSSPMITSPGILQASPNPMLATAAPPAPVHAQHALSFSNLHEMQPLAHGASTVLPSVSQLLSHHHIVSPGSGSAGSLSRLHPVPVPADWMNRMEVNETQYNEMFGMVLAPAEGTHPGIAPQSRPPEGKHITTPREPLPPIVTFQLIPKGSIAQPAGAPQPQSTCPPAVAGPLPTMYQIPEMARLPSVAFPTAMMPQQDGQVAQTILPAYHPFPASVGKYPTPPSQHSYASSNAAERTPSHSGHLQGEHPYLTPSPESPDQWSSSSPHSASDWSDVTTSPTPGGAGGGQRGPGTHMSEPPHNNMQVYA

[6] = biological target: Pro-neuregulin-1, membrane-bound isoform (Homo sapiens) (UniProt Q02297); assay: NRG1 binders on small-molecule microarrays, primary screen, psychiatric disease protein project, biochemical, small-molecule microarray, fluorescence 635/667 (AID 1075); conditions: NRG1 binding, 635 nm fluorescence, higher = more signal;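 also: score combines 667 nm spot fluorescence with signal to noise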
[7] = tested on: Neuregulin-1 EGF-like domain; assay: binders of neuregulin-1 EGF-like domain, primary screen, biochemical, small-molecule microarray, 635 nm fluorescence (AID 1081); conditions: small-molecule microarray binding, higher = more signal;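 also: binding of the protein to compounds printed on small-molecule microarray slides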
[8] = FRG1 promoter luciferase signal modulators, primary screen, FRG1 inhibition for FSHD, cell-based, C2C12 myotubes, firefly/Renilla luciferase, luminescence (AID 1084); conditions: higher = more signal, called active from +8 up or from −8 down
[9] = binders of probe aFST on microarray, primary screen, stem cell growth factor project, biochemical, small-molecule microarray, fluorescence 635/667 (AID 1086); conditions: higher = more signal;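 also: score merges 667 nm fluorescence with signal-to-noise of each printed compound spot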
[10] = binders of probe aHhip on microarray, primary screen, stem cell growth factor project, biochemical, small-molecule microarray, fluorescence 635/667 (AID 1087); conditions: higher = more signal;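 also: score merges spot fluorescence at 667nm with spot signal to noise ratio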
[11] = tested on: PRMT1 (protein arginine N-methyltransferase 1); assay: PRMT1 binders on small-molecule microarrays, primary screen, biochemical, small-molecule microarray, 635 nm fluorescence (AID 1088); conditions: small-molecule microarray binding, higher = more signal;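 also: binding of Prmt1 protein to compounds spotted on small-molecule microarray slides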
[12] = yeast growth modulation, basal conditions, primary screen, YJM789 clinical isolate, OD600, 24 h (AID 1089);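 also: growth of clinical yeast isolate S. cerevisiae YJM 789 seeded 1000 cells per well; test concentration not given here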; conditions: S. cerevisiae YJM789 growth, higher = more signal, called active from +8 up or from −8 down
[13] = fission yeast growth modulation, primary screen, strain 972, OD600, 24 h, no modulator (AID 1090);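 also: basal condition with compound alone and no growth modifier present; test concentration not given here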; conditions: S. pombe 972 growth, higher = more signal, called active from +8 up or from −8 down
[14] = S. cerevisiae growth modulation with rapamycin, primary screen, strain BY4716, OD600, 96 h (AID 1091); conditions: higher = more signal, called active from +8 up or from −8 down; also: test concentration not given here
[15] = biological target: Torsin-1A-interacting protein 2 (Homo sapiens) (UniProt Q8NFQ8); assay: LULL1 binders on small-molecule microarray, primary screen, cell lysate, human LULL1 lysate, 635/667 nm fluorescence (AID 1092); conditions: hLULL1 lysate binding, 635 nm fluorescence, higher = more signal;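 also: probe is lysate of COS7 cells overexpressing human LULL1; score merges per-feature 667 nm fluorescence with signal-to-noise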
[16] = E. coli growth modulation, two-sided OD650, primary screen, E. coli filamentation project, strain DRC41, 24 h (AID 1093); conditions: OD650, 24 h, higher = more signal, called active from +8 up or from −8 down;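 also: MC1000 strain lacking acrAB efflux and sulA so SOS filamentation is blocked; test concentration not given here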
[17] = small-molecule microarray binders of probe aLefty2, primary screen, biochemical, biotinylated probe, 635/667 nm fluorescence (AID 1094); conditions: higher = more signal;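 also: score merges spot fluorescence near 667 nm with spot signal-to-noise ratio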
[18] = tested on: Noggin (protein binding on small-molecule microarray); assay: Noggin binders on small-molecule microarray, primary screen, biochemical, 635/667 nm fluorescence (AID 1095); conditions: 635 nm fluorescence, higher = more signal;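 also: score merges 667 nm feature fluorescence with signal to noise over triplicate slides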
[19] = biological target: Neurogenic locus notch homolog protein 3 (Homo sapiens) (UniProt Q9UM47); assay: NOTCH3 binders on small-molecule microarray, primary screen, biochemical, 635/667 nm fluorescence (AID 1096); conditions: NOTCH3 binding, 635 nm fluorescence, higher = more signal
Neurogenic locus notch homolog protein 3 (Homo sapiens), sequence (Q9UM47 whole entry, looked up): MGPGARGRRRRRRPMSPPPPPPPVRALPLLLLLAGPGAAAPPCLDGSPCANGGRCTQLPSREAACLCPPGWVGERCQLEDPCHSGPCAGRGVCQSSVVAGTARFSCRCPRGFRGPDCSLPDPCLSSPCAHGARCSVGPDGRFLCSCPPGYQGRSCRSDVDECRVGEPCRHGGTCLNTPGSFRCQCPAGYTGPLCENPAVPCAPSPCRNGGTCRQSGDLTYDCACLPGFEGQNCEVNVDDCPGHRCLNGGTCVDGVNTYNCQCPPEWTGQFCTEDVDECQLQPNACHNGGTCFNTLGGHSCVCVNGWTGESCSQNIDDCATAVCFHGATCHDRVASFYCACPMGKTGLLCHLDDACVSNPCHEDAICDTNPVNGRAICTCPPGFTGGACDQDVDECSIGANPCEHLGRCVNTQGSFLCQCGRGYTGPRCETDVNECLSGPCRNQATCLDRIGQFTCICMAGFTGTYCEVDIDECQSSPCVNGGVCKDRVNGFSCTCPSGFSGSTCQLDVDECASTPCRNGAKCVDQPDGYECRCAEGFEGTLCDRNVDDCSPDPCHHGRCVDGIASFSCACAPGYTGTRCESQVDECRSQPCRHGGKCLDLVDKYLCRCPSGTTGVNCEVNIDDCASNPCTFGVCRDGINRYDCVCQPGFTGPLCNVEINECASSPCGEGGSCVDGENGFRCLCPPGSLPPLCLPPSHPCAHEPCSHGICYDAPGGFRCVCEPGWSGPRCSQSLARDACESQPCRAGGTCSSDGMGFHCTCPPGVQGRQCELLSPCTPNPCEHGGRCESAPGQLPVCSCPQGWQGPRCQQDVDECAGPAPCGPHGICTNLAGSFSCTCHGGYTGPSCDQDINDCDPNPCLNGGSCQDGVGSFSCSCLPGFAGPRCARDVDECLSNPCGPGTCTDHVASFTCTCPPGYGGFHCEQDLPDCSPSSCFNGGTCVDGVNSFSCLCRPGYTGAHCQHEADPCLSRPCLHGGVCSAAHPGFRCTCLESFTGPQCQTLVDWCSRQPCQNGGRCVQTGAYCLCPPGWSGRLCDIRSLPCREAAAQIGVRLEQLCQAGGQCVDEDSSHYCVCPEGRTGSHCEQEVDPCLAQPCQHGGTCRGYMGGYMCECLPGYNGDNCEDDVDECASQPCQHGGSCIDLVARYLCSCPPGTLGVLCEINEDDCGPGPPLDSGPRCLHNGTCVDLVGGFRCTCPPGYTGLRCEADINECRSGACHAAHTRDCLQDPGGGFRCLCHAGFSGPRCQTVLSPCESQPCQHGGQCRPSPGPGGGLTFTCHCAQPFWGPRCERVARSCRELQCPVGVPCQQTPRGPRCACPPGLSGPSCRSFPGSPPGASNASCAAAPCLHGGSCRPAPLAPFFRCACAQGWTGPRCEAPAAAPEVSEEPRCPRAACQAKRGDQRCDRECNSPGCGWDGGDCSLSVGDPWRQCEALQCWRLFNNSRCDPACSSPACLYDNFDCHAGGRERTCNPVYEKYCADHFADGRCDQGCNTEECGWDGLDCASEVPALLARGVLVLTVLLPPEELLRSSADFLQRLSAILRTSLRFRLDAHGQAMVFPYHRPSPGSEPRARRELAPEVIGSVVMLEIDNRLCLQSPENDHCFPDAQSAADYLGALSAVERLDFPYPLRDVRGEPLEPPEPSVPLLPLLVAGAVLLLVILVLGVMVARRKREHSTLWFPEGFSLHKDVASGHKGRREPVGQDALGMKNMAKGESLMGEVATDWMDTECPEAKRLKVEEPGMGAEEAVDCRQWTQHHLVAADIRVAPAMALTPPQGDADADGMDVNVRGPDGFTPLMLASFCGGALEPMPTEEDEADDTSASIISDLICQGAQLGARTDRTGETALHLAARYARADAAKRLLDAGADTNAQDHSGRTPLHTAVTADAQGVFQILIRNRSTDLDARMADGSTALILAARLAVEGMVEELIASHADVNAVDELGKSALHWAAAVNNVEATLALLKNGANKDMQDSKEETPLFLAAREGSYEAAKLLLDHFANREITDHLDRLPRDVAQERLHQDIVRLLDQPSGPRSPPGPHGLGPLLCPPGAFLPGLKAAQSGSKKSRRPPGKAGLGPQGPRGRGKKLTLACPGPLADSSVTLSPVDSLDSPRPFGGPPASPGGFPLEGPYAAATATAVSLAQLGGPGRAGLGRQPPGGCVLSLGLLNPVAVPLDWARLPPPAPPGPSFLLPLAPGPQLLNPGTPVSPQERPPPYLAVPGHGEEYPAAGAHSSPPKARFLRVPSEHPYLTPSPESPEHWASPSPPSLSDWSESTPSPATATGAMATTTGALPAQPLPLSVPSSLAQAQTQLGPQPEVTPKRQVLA

[20] = small-molecule microarray binders of probe aEGFR, primary screen, biochemical, biotinylated probe, 635/667 nm fluorescence (AID 1097); conditions: higher = more signal;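 also: probe is a biotinylated anti-EGFR antibody binding compounds printed on slides; score combines fluorescence near 667 nm and signal to noise of each spot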

SMILES: CC(C)NC(=O)[C@@H]1c2ccccc2C(=O)N(CC23CC4CC(CC(C4)C2)C3)[C@H]1c1ccc(CO)cc1
- composite z-score [1]: -0.438
- composite z-score [2]: -0.0125
- composite z-score [3]: -0.0277
- composite z-score [4]: 0.0767
- composite z-score [5]: 1.38
- composite z-score [6]: 0.93
- composite z-score [7]: 1.27
- z-score [8]: -3.34 (inactive)
- composite z-score [9]: 0.839
- composite z-score [10]: -0.434
- composite z-score [11]: 1.57
- z-score [12]: -1.44 (inactive)
- z-score [13]: -1.81 (inactive)
- z-score [14]: -0.241 (inactive)
- composite z-score [15]: 2.68
- z-score [16]: 1.43 (inactive)
- composite z-score [17]: -0.143
- composite z-score [18]: 0.701
- composite z-score [19]: 1.04
- composite z-score [20]: 0.0633

SMILES: CCc1cc2c(nc1CC)CCN(CCC(C)=NOC[C@@H](O)[C@H]1O[C@@H]3OC(C)(C)O[C@@H]3[C@H]1O)C2
- composite z-score [1]: -0.436
- composite z-score [2]: 0.273
- composite z-score [3]: -0.148
- composite z-score [4]: 0.0851
- composite z-score [5]: 0.191
- composite z-score [6]: 0.146
- composite z-score [7]: 0.335
- z-score [8]: 1.35 (inactive)
- composite z-score [9]: 0.0391
- composite z-score [10]: -0.0088
- composite z-score [11]: 0.85
- z-score [12]: -1.63 (inactive)
- z-score [13]: 0.24 (inactive)
- z-score [14]: -0.282 (inactive)
- composite z-score [15]: 0.767
- z-score [16]: 0.71 (inactive)
- composite z-score [17]: -0.175
- composite z-score [18]: 0.276
- composite z-score [19]: 0.0003
- composite z-score [20]: -0.0343

SMILES: CN(C)CCCNC(=O)[C@@H]1c2ccccc2C(=O)N(Cc2ccccc2)[C@H]1c1ccc(CO)cc1
- composite z-score [1]: 0.532
- composite z-score [2]: -0.338
- composite z-score [3]: 0.311
- composite z-score [4]: -0.343
- composite z-score [5]: -1.08
- composite z-score [6]: -0.0367
- composite z-score [7]: 0.571
- z-score [8]: -1.01 (inactive)
- composite z-score [9]: 0.178
- composite z-score [10]: -0.363
- composite z-score [11]: 0.0881
- z-score [12]: 0.115 (inactive)
- z-score [13]: -0.699 (inactive)
- z-score [14]: -0.848 (inactive)
- composite z-score [15]: 0.282
- z-score [16]: 0.442 (inactive)
- composite z-score [17]: 0.555
- composite z-score [18]: -0.848
- composite z-score [19]: -1.21
- composite z-score [20]: 0.259

SMILES: CO[C@H]1COC(=O)[C@@H]2CCCN2C(=O)[C@@H](C)COC(=O)CC=C[C@@H]1C
- composite z-score [1]: -0.553
- composite z-score [2]: 1.69
- composite z-score [3]: -0.118
- composite z-score [4]: 0.624
- composite z-score [5]: 0.0761
- composite z-score [6]: -0.446
- composite z-score [7]: 0.997
- z-score [8]: 0.36 (inactive)
- composite z-score [9]: 0.107
- composite z-score [10]: -0.249
- composite z-score [11]: 1.47
- z-score [12]: -0.62 (inactive)
- z-score [13]: 0.0569 (inactive)
- z-score [14]: -1.53 (inactive)
- composite z-score [15]: -0.652
- z-score [16]: 0.264 (inactive)
- composite z-score [17]: -0.238
- composite z-score [18]: 0.927
- composite z-score [19]: 0.665
- composite z-score [20]: 0.0082

SMILES: CCCC[C@@H](O)C1=C(C)C[C@H]2C(=O)N(Cc3ccccc3)C(=O)[C@H]2[C@H]1CO
- composite z-score [1]: -0.531
- composite z-score [2]: 0.709
- composite z-score [3]: -0.0564
- composite z-score [4]: 0.185
- composite z-score [5]: -0.0286
- composite z-score [6]: 0.0467
- composite z-score [7]: -0.322
- z-score [8]: 0.778 (inactive)
- composite z-score [9]: -0.0982
- composite z-score [10]: -0.0237
- composite z-score [11]: 0.18
- z-score [12]: -0.812 (inactive)
- z-score [13]: -2.19 (inactive)
- z-score [14]: 0.0211 (inactive)
- composite z-score [15]: -0.463
- z-score [16]: 0.706 (inactive)
- composite z-score [17]: -0.0998
- composite z-score [18]: 0.283
- composite z-score [19]: 0.15
- composite z-score [20]: -0.159

SMILES: COCCOC(=O)N1C(=O)[C@@]2(c3ccccc31)[C@H](C(N)=O)[C@H]1C(=O)O[C@H](c3ccccc3)[C@H](c3ccccc3)N1[C@@H]2c1ccccc1OCCO
- composite z-score [1]: 0.0407
- composite z-score [2]: 1.67
- composite z-score [3]: 0.147
- composite z-score [4]: 0.937
- composite z-score [5]: 0.899
- composite z-score [6]: 1.42
- composite z-score [7]: 1.11
- z-score [8]: -0.732 (inactive)
- composite z-score [9]: 0.521
- composite z-score [10]: 0.234
- composite z-score [11]: 1.53
- z-score [12]: 0.438 (inactive)
- z-score [13]: -0.142 (inactive)
- z-score [14]: 3.11 (inactive)
- composite z-score [15]: 1.84
- z-score [16]: 1.24 (inactive)
- composite z-score [17]: 0.16
- composite z-score [18]: 1.32
- composite z-score [19]: 1.12
- composite z-score [20]: 0.261

SMILES: C=CCOC(=O)[C@H]1[C@@H]2C(=O)O[C@@H](c3ccccc3)[C@@H](c3ccccc3)N2[C@@H](c2ccc(OCCOC(=O)[C@H]3C[C@H]4C(=O)N5CCC[C@H]5C(=O)N4[C@H]3c3cccc(OCCO)c3)cc2)[C@]12C(=O)Nc1ccc(I)cc12
- composite z-score [1]: 1.82
- composite z-score [2]: 1.9
- composite z-score [3]: 0.522
- composite z-score [4]: 0.92
- composite z-score [5]: 1.47
- composite z-score [6]: 2.91
- composite z-score [7]: 1.47
- z-score [8]: 1.07 (inactive)
- composite z-score [9]: 2.63
- composite z-score [10]: 0.794
- composite z-score [11]: 1.53
- z-score [12]: -0.104 (inactive)
- z-score [13]: -0.77 (inactive)
- z-score [14]: 0.289 (inactive)
- composite z-score [15]: 3.41
- z-score [16]: -0.301 (inactive)
- composite z-score [17]: 1.35
- composite z-score [18]: 1.49
- composite z-score [19]: 1.12
- composite z-score [20]: 0.938

SMILES: COC(=O)C1=C(C)[C@@H](O)[C@@H](C)[C@H](c2c(OC)c(OC)c(C)c(OC)c2OC)O1
- composite z-score [1]: -0.511
- composite z-score [2]: 0.487
- composite z-score [3]: -0.131
- composite z-score [4]: 0.166
- composite z-score [5]: 0.239
- composite z-score [6]: -0.412
- composite z-score [7]: 0.0778
- z-score [8]: -0.298 (inactive)
- composite z-score [9]: 0.0017
- composite z-score [10]: -0.0645
- composite z-score [11]: -0.462
- z-score [12]: 0.645 (inactive)
- z-score [13]: 0.629 (inactive)
- z-score [14]: -0.22 (inactive)
- composite z-score [15]: -0.166
- z-score [16]: 0.164 (inactive)
- composite z-score [17]: -0.142
- composite z-score [18]: 0.461
- composite z-score [19]: 0.105
- composite z-score [20]: -0.106

SMILES: C=C(CCCC)C(=O)CC[C@@H](OC(C)=O)c1cccc(OCCO)c1
- composite z-score [1]: -0.168
- composite z-score [2]: -0.371
- composite z-score [3]: -0.152
- composite z-score [4]: -0.565
- composite z-score [5]: -0.46
- composite z-score [6]: 0.25
- composite z-score [7]: 1.36
- z-score [8]: -3.56 (inactive)
- composite z-score [9]: -0.507
- composite z-score [10]: -0.0994
- composite z-score [11]: 0.468
- z-score [12]: -24.3 (active)
- z-score [13]: -20.6 (active)
- z-score [14]: -3.92 (inactive)
- composite z-score [15]: 0.0116
- z-score [16]: -0.139 (inactive)
- composite z-score [17]: -0.193
- composite z-score [18]: 1.54
- composite z-score [19]: 0.165
- composite z-score [20]: -0.192

SMILES: CC(C)[Si]1(C(C)C)O[C@@H](c2ccccc2)c2cc(C3CC3)nc(-c3ccccc3)c21
- composite z-score [1]: -0.324
- composite z-score [2]: -0.598
- composite z-score [3]: -0.0494
- composite z-score [4]: -0.0526
- composite z-score [5]: 0.0397
- composite z-score [6]: -0.234
- composite z-score [7]: -0.717
- z-score [8]: 0.178 (inactive)
- composite z-score [9]: -0.0973
- composite z-score [10]: 0.0274
- composite z-score [11]: 0.0587
- z-score [12]: -0.443 (inactive)
- z-score [13]: -5.5 (inactive)
- z-score [14]: -0.215 (inactive)
- composite z-score [15]: -0.332
- z-score [16]: -0.867 (inactive)
- composite z-score [17]: -0.34
- composite z-score [18]: -0.207
- composite z-score [19]: 0.492
- composite z-score [20]: -0.0304
